JMJD2A Tudor inh: JMJD2A Tudor domain (human) inhibition; hit rate 4.4% among 390,000; Potency, µM (doses to about 114 µM), for the others: at the highest dose activity change, negative = inhibition, most hits filed as inhibitors; O75164; AlphaScreen JMJD2A-Tudor / H3K4me3 peptide binding; AID 504339; note: % is set by controls: 0 for no effect and ±100 for the full control effect; nearly all actives have a fitted effect of over 50% in size
HP1b binding inh: HP1-beta chromodomain-methylated histone interaction inhibition; AlphaScreen HP1-beta / biotin-H3K9me3 peptide binding; Potency, µM (doses to about 114 µM), for inactives: at the top dose activity change, negative = inhibition, most hits filed as inhibitors; hit rate 0.56% among 390,000; note: nearly all actives have a fitted effect of over 70% in size
Target sequence (P83916 whole entry, looked up): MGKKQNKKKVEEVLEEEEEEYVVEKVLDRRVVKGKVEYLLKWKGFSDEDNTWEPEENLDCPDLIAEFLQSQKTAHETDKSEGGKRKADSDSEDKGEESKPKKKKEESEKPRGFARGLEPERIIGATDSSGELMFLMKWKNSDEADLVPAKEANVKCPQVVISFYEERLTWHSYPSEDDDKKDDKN
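AlphaScreen: HP1-beta (50 nM) preformed 30 min with biotin-H3(1-18)K9me3 peptide (50 nM) in PBS pH 7.4, 0.01% Tween-20. Compound added for 30 min at RT, then streptavidin donor/nickel chelate acceptor beads (10 ug/mL) for 30 min.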
BAZ2B inh: blocks human BAZ2B. Potency, µM (titrated, usually from 114 µM), without a hit: at the top dose activity change, negative = inhibition, usual class: inhibitors. AlphaScreen BAZ2B-H3K14Ac peptide displacement. Q9UIF8. hit rate 4.4% among 360,000; note: % is set by controls: 0 for no effect and ±100 for the full control effect; nearly all actives have a fitted effect of over 60% in size
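In this displacement format the biotinylated H3(5-23) peptide acetylated at Lys14 serves as ligand at 50 nM, with BAZ2B at 50 nM in PBS pH 7.4 containing 0.01% Tween-20. Donor and acceptor beads are 10 ug/mL final.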
L3MBTL1 block: inhibitors of human L3MBTL1. AlphaScreen L3MBTL1–H3K9me1 peptide binding. Potency, µM (doses to about 57.1 µM), inactives show at the top dose activity, negative = inhibition, most hits filed as inhibitors. hit rate 0.66% among 230,000; note: % is set by controls: 0 for no effect and ±100 for the full control effect; nearly all actives have a fitted effect of over 60% in size
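First, the protein-peptide complex forms for 30 min at room temperature (L3MBTL1 50 nM, biotinylated H3K9me1 peptide 75 nM). Next, compounds are pin-transferred and incubated 30 min. Finally, AlphaScreen beads are added and read after 30 min.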
G9a inh: G9a (human) methyltransferase inhibition | Q96KQ7 | G9a H3K9 monomethylation, AlphaScreen, 2 h | Potency, µM (doses to about 102 µM), without a hit: top-dose activity, negative = inhibition, most hits filed as inhibitors | hit rate 8.8% among 350,000; note: % is set by controls: 0 for no effect and ±100 for the full control effect; nearly all actives have a fitted effect of over 75% in size
Target sequence (Q96KQ7 913-1193 limits assumed): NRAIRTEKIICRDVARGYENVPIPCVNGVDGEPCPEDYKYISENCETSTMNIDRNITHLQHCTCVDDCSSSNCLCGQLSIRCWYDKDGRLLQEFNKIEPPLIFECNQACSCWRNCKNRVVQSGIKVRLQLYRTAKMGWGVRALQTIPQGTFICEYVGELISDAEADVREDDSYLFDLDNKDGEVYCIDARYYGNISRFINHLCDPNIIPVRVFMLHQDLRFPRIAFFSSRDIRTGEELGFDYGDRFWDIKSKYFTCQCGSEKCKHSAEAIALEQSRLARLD
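Compounds were preincubated with 20 nM G9a for 15 min, after which biotinylated H3K9 peptide (500 nM) and SAM (20 uM) started a 2 h room-temperature reaction. Monomethylated product was quantified by antibody-based AlphaScreen chemiluminescence.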
Sfp inh: inhibitors of Bacillus subtilis Sfp phosphopantetheinyl transferase; Q9F4F7; Biochemical Sfp PPTase activity, qHTS; Potency, µM, without a hit: largest response in the series, negative = inhibition, most hits filed as inhibitors; hit rate 3.5% among 310,000;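 note: the enzyme is Sfp with the accession as filed and its product quenches rhodamine fluorescence; 0% = enzyme reaction without inhibitor and -100% = no enzyme wells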
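With Hepes-Na pH 7.6 buffer containing 10 mM MgCl2, Sfp (15 nM) modified BHQ-2-YbbR (12.5 uM) using rhodamine-CoA (5 uM). Two reads 30 minutes apart at 525/598 nm yielded each well's rate.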
An asterisk follows results filed as active; [ ] = remark or other dose. Rows were chosen to be rich in hits. Some 12% of all compounds tested hit in one or more screens of this group. Calls come from the whole dose curve; as a rule, active = well fitted curve in the direction sought with a large enough effect; inconclusive = small, poorly fitted or top-dose-only effect, or another doubt; inactive = no such curve, though single readings can be large; an effect the other way counts as inactive or inconclusive. Potency is the fitted concentration of half-maximal effect.

How did COc1ccc(/C=N/Nc2ncnc(Cl)c2N)cc1OC do in these assays?
JMJD2A Tudor inh: -25.0%; HP1b binding inh: 1.7%; BAZ2B inh: inconclusive; L3MBTL1 block: -5.9%; G9a inh: 50.1µM*; Sfp inh: 31.6µM*

How did CC(=O)NC(=O)Nc1sc(=S)n(C)c1C do in these assays?
JMJD2A Tudor inh: -13.6%; HP1b binding inh: 14.6%; BAZ2B inh: -3.3%; L3MBTL1 block: 3.1%; G9a inh: inconclusive; Sfp inh: -8.2%

Results for COc1cc(O)c(C(CCN2CCCC(C)C2)c2cc(OC)c(OC)c(OC)c2)c(OC)c1 (stereo not given) ?
JMJD2A Tudor inh: -22.1%; HP1b binding inh: 5.6%; BAZ2B inh: 1.5%; G9a inh: 10.9%[12.7 µM]; Sfp inh: 21.3%

Results for CN(C)c1ccc(C(=O)N/N=C/c2ccccn2)cc1 ?
JMJD2A Tudor inh: -24.1%; HP1b binding inh: 40.9%; BAZ2B inh: 6.4%; G9a inh: 7.94µM*; Sfp inh: inconclusive

What do the screens show for `Cc1cc([N+](=O)[O-])cc2c1NC(c1ccccn1)C1CC=CC21` (stereo not given)?
JMJD2A Tudor inh: 50.1µM*; HP1b binding inh: -8.1%; BAZ2B inh: -23.1%; L3MBTL1 block: -1.8%; G9a inh: -0.9%; Sfp inh: 15.8%

Results for CCc1ccccc1-n1nnnc1SCC(=O)Nc1cc(C)on1 ?
JMJD2A Tudor inh: -14.4%; HP1b binding inh: 3.2%; BAZ2B inh: inconclusive; G9a inh: inconclusive; Sfp inh: -0.9%

How did NCC(=O)N[C@@H](CCCN=C(N)N)C(=O)NCC(=O)N[C@@H](CC(=O)O)C(=O)N[C@@H](CO)C(=O)N1CCC[C@H]1C(=O)O do in these assays?
Sfp inh: 24.9%

What do the screens show for `COC(=O)N1CCC2(CCN(Cc3nccs3)CC2)CC1`?
G9a inh: -10.3%[12.7 µM]; Sfp inh: 21.2%

What do the screens show for `COc1ccc(Cl)c2c1[nH]c1nc(SCc3ccccn3)nnc12`?
JMJD2A Tudor inh: -15.1%; HP1b binding inh: 16.3%; BAZ2B inh: -25.4%; G9a inh: 2µM*; Sfp inh: 19.2%

What do the screens show for `Oc1ccc(Nc2ncnc3c2oc2ccccc23)cc1`?
JMJD2A Tudor inh: -28.9%; HP1b binding inh: 40.8%; BAZ2B inh: -17.4%; G9a inh: inconclusive; Sfp inh: -10.7%

Results for Cc1cc2c(n1-c1ccc(Br)cc1)CC(C)(C)CC2=O ?
JMJD2A Tudor inh: inconclusive; HP1b binding inh: -8.5%; BAZ2B inh: inconclusive; G9a inh: -69.4%; Sfp inh: 5.1%

How did O=C(N/N=C/c1cc(Cl)cc([N+](=O)[O-])c1O)c1ccc2c(c1)OCO2 do in these assays?
JMJD2A Tudor inh: 79.4µM*; HP1b binding inh: -4.1%; BAZ2B inh: 35.5µM*; L3MBTL1 block: -24.9%; G9a inh: inconclusive; Sfp inh: 21.5%

Results for O=C(Cc1ccc(Cl)cc1)Oc1cccc2cccnc12 ?
JMJD2A Tudor inh: 25.1µM*; HP1b binding inh: 20.6%; BAZ2B inh: 10µM*; L3MBTL1 block: inconclusive; G9a inh: inconclusive; Sfp inh: -6.4%

What do the screens show for `N#C/C(=C\c1cc(Cl)cc(Cl)c1)c1cccnc1`?
G9a inh: 23.9%[59 µM]; Sfp inh: 2.7%

How did CCCCn1c(NCc2ccc(N(C)C)cc2)nc2ccccc21 do in these assays?
JMJD2A Tudor inh: 39.8µM*; HP1b binding inh: inconclusive; BAZ2B inh: 39.8µM*; L3MBTL1 block: inconclusive; G9a inh: inconclusive; Sfp inh: inconclusive

Results for Cc1c(-c2nnc(SCC(=O)Nc3ccc(Br)cc3)o2)nnn1-c1ccc(F)cc1 ?
JMJD2A Tudor inh: -7.7%; HP1b binding inh: 23.1%[57 µM]; BAZ2B inh: -2.1%; G9a inh: 13.5%[59 µM]

Results for Cc1ccc(N(CC(=O)Nc2ccc(C)c(F)c2)S(=O)(=O)c2c(C)n[nH]c2C)cc1 ?
JMJD2A Tudor inh: -14.7%; HP1b binding inh: 35.6%; G9a inh: 2.7%[59 µM]

What do the screens show for `CN(Cc1ccco1)c1ncncc1-c1cccnc1`?
G9a inh: -38.0%[0.501 µM]; Sfp inh: inconclusive

Results for CCOC(=S)SCC(=O)Nc1ncc(C)s1 ?
JMJD2A Tudor inh: -6.6%; HP1b binding inh: 23.2%; BAZ2B inh: -3.0%; L3MBTL1 block: 11.4%; Sfp inh: 15.8µM*

What do the screens show for `COC(=O)[C@@H]1[C@@H]2C[C@H]3c4[nH]c5ccccc5c4CCN3C[C@@H]2CC[C@@H]1O`?
G9a inh: 23.6%[59 µM]; Sfp inh: 8.7%

How did NC1=NC(c2ccc(Cl)cc2)C(C(=O)c2ccccc2)N1 (stereo not given) do in these assays?
JMJD2A Tudor inh: -13.0%; HP1b binding inh: 25.7%; BAZ2B inh: -1.1%; G9a inh: 15.4%; Sfp inh: 15.7%

What do the screens show for `CSCC[C@@H]1NC(=O)C/C=C\[C@@H](C)COC(=O)[C@H](C)COC1=O`?
Sfp inh: 4.1%

How did c1ccc(CNC2=NCCCC2)cc1 do in these assays?
JMJD2A Tudor inh: inconclusive; HP1b binding inh: inconclusive; BAZ2B inh: inconclusive; L3MBTL1 block: -0.2%; G9a inh: 14.1µM*; Sfp inh: -25.9%

What do the screens show for `Cc1sc2nc(CC(=O)N3CCCC3)[nH]c(=O)c2c1C`?
JMJD2A Tudor inh: 1.4%; HP1b binding inh: -8.9%; BAZ2B inh: -1.5%; L3MBTL1 block: 1.2%; G9a inh: 28.2µM*; Sfp inh: inconclusive

How did CC(C)(C)OC(=O)N1Cc2ccccc2C[C@H]1C(=O)O do in these assays?
JMJD2A Tudor inh: -4.1%[11.4 µM]; HP1b binding inh: 2.0%; BAZ2B inh: inconclusive; L3MBTL1 block: -8.3%; G9a inh: 56.2µM*; Sfp inh: 9.6%

How did COc1ccccc1C(=O)COC(=O)CNS(=O)(=O)c1ccc(C)cc1 do in these assays?
JMJD2A Tudor inh: -25.5%; HP1b binding inh: 6.4%; L3MBTL1 block: -4.1%; G9a inh: 0.8%; Sfp inh: 9.9%

How did CCn1c(-c2nn(C)cc2Cl)n[nH]c1=S do in these assays?
JMJD2A Tudor inh: 6.31µM*; HP1b binding inh: 23.5%; BAZ2B inh: -6.4%; L3MBTL1 block: 1.5%; G9a inh: 10µM*; Sfp inh: inconclusive
